Laboratory results published in PubChem BioAssay (NCI).
Compounds without any hit were thinned out: in the full panel of roughly 83,000, 20% have a hit.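 Method: cells in 96-well plates; compound added at one concentration; 48 h incubation; percent growth measured; values under 10 scored active.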 A number with no mark means an inactive call. The source made the active and inactive calls.

What was measured:
Assay in all cases: NCI-60 one-dose screen, 48 h (100 = growth as untreated, 0 = no growth, -100 = all killed)
Details in all cases: 10 µM unless noted
[1] = tested on: HCT-15 colon
[2] = tested on: HT29 colon
[3] = tested on: SNB-75 CNS
[4] = tested on: SNB-19 CNS
[5] = tested on: U251 CNS
[6] = tested on: PC-3 prostate
[7] = tested on: SK-MEL-5 melanoma
[8] = tested on: UACC-62 melanoma
[9] = tested on: LOX IMVI melanoma
[10] = tested on: SK-MEL-2 melanoma
[11] = tested on: EKVX NSCLC
[12] = tested on: SN12C renal
[13] = tested on: UO-31 renal
[14] = tested on: TK-10 renal
[15] = tested on: ACHN renal
[16] = tested on: A498 renal
[17] = tested on: CCRF-CEM leukemia
[18] = tested on: MOLT-4 leukemia
[19] = tested on: CAKI-1 renal
[20] = tested on: SK-MEL-28 melanoma

Structure (SMILES)	growth [1]	growth [2]	growth [3]	growth [4]	growth [5]	growth [6]	growth [7]	growth [8]	growth [9]	growth [10]	growth [11]	growth [12]	growth [13]	growth [14]	growth [15]	growth [16]	growth [17]	growth [18]	growth [19]	growth [20]
CCCCCCCCCCN1CCC(N2CCCCC2)CC1	-5.57% (active)	-38.9% (active)	-47.8% (active)	28.2%	4.67% (active)	16%	-96.9% (active)	-79.7% (active)	-72.8% (active)	-19.9% (active)	37.4%	45.4%	-86.7% (active)	25.2%	38.2%	74.2%	6.95% (active)	-26% (active)	–	–
Cc1ccc(/C=C/C(=O)c2ccc(F)cc2)s1	67.3%	43.5%	90.9%	88%	51.6%	63.8%	90.6%	72.7%	58.3%	85.8%	81.1%	71.7%	57.6%	–	83%	70.1%	8.11% (active)	11.6%	78.6%	–
CCCCCN1C(=O)CCC1=O	106%	102%	98.6%	101%	99%	95.1%	102%	99.3%	102%	103%	98.9%	101%	85.8%	106%	104%	106%	-52.3% (active)	110%	91.8%	–
COc1cnc2c(c1)C(=O)c1c-2n(CCCNC2=NCCS2)c(=O)c2cc(F)ccc12	43.3%	22.2%	33.1%	54.6%	12.1%	36.9%	0.102% (active)	17.4%	–	90.7%	67.5%	36.7%	15.9%	–	6.18% (active)	-52.4% (active)	0.88% (active)	0.0786% (active)	–	79.2%
COc1cc(C2CC(C3C(=O)N(C)C(=O)N(C)C3=O)=NN2C=O)cc(OC)c1OC (stereo unspecified)	102%	76.2%	94.8%	100%	96.3%	75.9%	113%	93.9%	97.7%	–	100%	94%	101%	87.4%	105%	95.1%	82.8%	92.7%	–	–
CCOC(=O)/C(=C/CC/C(C)=C/CC/C(C)=C/CCc1ccoc1)CC(=O)N1CCCCC1	69.2%	55.5%	82.6%	36%	66.6%	28.7%	9% (active)	23.8%	–	-19% (active)	–	47.2%	25.1%	63.7%	55.2%	-20.2% (active)	22.7%	0.624% (active)	60.7%	36.8%
COc1ccc(-c2nc3sc4c(c3c(=O)[nH]2)CCCCCC4)cc1	27.7%	14.3%	49.4%	66%	46.8%	70.2%	53.1%	24.6%	–	39.7%	–	59.4%	62%	60.5%	65.6%	34.6%	30%	43.4%	47.2%	62.1%
C/C(=C\CCc1ccoc1)CC/C=C(\C)CCCN1CCOCC1	23.8%	22.7%	60.9%	67.5%	44.3%	55.9%	15.6%	62.5%	–	78.7%	–	70.5%	52.3%	61.3%	76.3%	75.7%	29.6%	54.2%	58.3%	80.4%
COc1cc(/C=C/C(=O)C(C(=O)/C=C/c2ccc(OC(=O)CCNc3nnc(C)s3)c(OC)c2)C(=O)CCNc2nnc(C)s2)ccc1OC(=O)CCNc1nnc(C)s1	-43.2% (active)	-69% (active)	-13.6% (active)	32.7%	11.1%	-16.4% (active)	-22.6% (active)	-67.6% (active)	–	13.2%	21.9%	-33.9% (active)	–	29.4%	-21.4% (active)	49.7%	–	-27.9% (active)	-3.62% (active)	-15.6% (active)
CC(C)C[C@H](NC(=O)/C=C/Cn1ccc2ccccc2c1=O)B(O)O	67.5%	8.43% (active)	50.2%	56.2%	55.8%	79.1%	23.5%	17%	–	24%	–	54.7%	48.9%	2.1% (active)	31.7%	-3.46% (active)	12.2%	1.78% (active)	45.3%	–
O=C(c1ccccc1)C(CN1CCCCC1)c1ccccc1 (stereo unspecified)	-22% (active)	-13.4% (active)	63.4%	78.5%	15.9%	49.8%	–	25.8%	-94.9% (active)	50.1%	93.8%	26%	-36.3% (active)	10.9%	-12.5% (active)	–	-20.2% (active)	0.0819% (active)	1.39% (active)	58.8%
COc1ccc2cc(C3=CC(=O)CCC3)ccc2c1	99.2%	86.7%	95.1%	92.1%	102%	91.3%	–	77.1%	91.1%	92.7%	99.1%	97.2%	92.4%	100%	107%	-87.9% (active)	90.9%	–	102%	115%
C#C[C@]1(O)CCC2C3CCc4cc(O)ccc4C3CC[C@@]21C (stereo partly specified)	31.9%	11.7%	38.8%	53.1%	32.2%	64.9%	–	30.5%	41.8%	18.5%	31.6%	52.3%	55.7%	–	60.4%	49.2%	39%	23.4%	45.3%	59.2%
CCCCCCCCCCOC(C)=O	107%	106%	80.7%	108%	108%	93.4%	107%	103%	–	116%	–	103%	89%	116%	98.8%	108%	–	103%	79.8%	110%
CCC(=O)Nc1cc2c(cc1Cl)-c1ccccc1C2	94.9%	114%	83.1%	101%	96.4%	80.5%	–	84.8%	88.2%	97.5%	57.1%	68.7%	42.5%	110%	87.1%	83.6%	–	82.1%	83.6%	122%
